Measured values from PubChem BioAssay (NCATS).
Records with an inconclusive call do not appear. A number with no mark means an inactive call. The source made the active and inactive calls. The call rests on the fitted dose curve; in most records, active means well fitted activation curve with a large enough effect; inconclusive means small, poorly fitted or top-dose-only effect; inactive means no such curve, though single readings can be large or run the other way.

Biological target: Cellular tumor antigen p53 (Homo sapiens) (UniProt P04637)
Experiment: Primary qHTS for small molecule compounds that upregulate eGFP-tagged delta133p53alpha (in N-terminal) cells. (AID 2060322); further: nearly all actives have a fitted effect of over 75% in size;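 on activation: cells pre-induced with doxycycline then dosed without doxycycline; series mostly up to about 56 µM; 0% = DMSO vehicle and 100% = reference activator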
Conditions: NCI-H358 eGFP-delta133p53alpha fluorescence, 24 h; activation: stronger effect = higher value
In short: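 NCI-H358 cells pre-induced 24 h with 10 ng/ml doxycycline for eGFP-delta133p53alpha, plated dox-free and exposed 24 h at 37C to titrated compounds. Fixed, Hoechst-stained; gated GFP peak intensity by laser scanning cytometry, normalized to DMSO (0%) and 57.5 uM 5-azacytidine (100%).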
Potency means the concentration at half of the fitted maximal effect.

Cellular tumor antigen p53 (Homo sapiens), sequence (P04637 whole entry, looked up): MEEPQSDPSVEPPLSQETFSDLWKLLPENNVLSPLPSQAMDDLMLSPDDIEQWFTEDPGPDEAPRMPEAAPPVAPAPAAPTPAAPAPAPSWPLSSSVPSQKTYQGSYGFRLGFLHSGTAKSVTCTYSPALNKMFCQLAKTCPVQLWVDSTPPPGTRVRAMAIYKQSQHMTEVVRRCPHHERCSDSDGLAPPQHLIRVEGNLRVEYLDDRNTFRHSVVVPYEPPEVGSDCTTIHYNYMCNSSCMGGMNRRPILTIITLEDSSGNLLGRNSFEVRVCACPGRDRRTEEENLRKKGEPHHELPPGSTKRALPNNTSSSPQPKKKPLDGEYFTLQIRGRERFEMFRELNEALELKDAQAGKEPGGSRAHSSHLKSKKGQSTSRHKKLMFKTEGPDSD

SMILES	activation	Potency
CC[C@H](C)[C@H](N)C(=O)O	-22%	–
CCC[C@@H]1C[C@@H](C(=O)N[C@@H]([C@H]2O[C@H](SC)[C@H](O)[C@@H](O)[C@H]2O)[C@@H](C)O)N(C)C1	-5.08%	–
CC=CC(=O)N(CC)c1ccccc1C	-8.73%	–
O=C(CS(=O)Cc1ccco1)NCC=CCOc1cc(CN2CCCCC2)ccn1 (configuration not stated)	38.6%	–
CNCCN1CCC(OCc2ccccc2)CC1	-13.4%	–
CC(=O)[C@H]1CC[C@H]2[C@@H]3C[C@H](C)C4=CC(=O)CC[C@]4(C)[C@H]3[C@@H](O)C[C@]12C	-15.9%	–
C[N+]1(C)CCCC(OC(=O)C(O)(c2ccccc2)c2ccccc2)C1 (configuration not stated)	-37.9%	–
Nc1ccc(C(=O)OCC(O)CO)cc1 (configuration not stated)	6.21%	–
Nc1ccc(O)c(C(=O)O)c1	-19.2%	–
CCC(C(=O)O)c1ccc(N2Cc3ccccc3C2=O)cc1 (configuration not stated)	18.6%	–
C[C@H]1O[C@@H](O[C@H]2CC[C@@]3(C)[C@H](CC[C@@H]4[C@@H]3C[C@@H](O)[C@]3(C)[C@@H](C5=CC(=O)OC5)CC[C@]43O)C2)C[C@H](O)[C@@H]1O[C@H]1C[C@H](O)[C@H](O[C@H]2C[C@H](O)[C@H](O[C@@H]3O[C@H](CO)[C@@H](O)[C@H](O)[C@H]3O)[C@@H](C)O2)[C@@H](C)O1	–	1.55 µM (active)
C[C@@H]1O[C@@H](OC[C@H]2O[C@@H](Oc3c(-c4ccc(O)c(O)c4)oc4cc(O)cc(O)c4c3=O)[C@H](O)[C@@H](O)[C@@H]2O)[C@H](O)[C@H](O)[C@H]1O	-29.9%	–
